Screening data: PubChem, several laboratories
Y pestis TopoI: Yersinia pestis topoisomerase I inhibitors, primary screen, biochemical, cleavage product accumulation, plate reader, single point; DNA topoisomerase I (Yersinia pestis CO92); Y. pestis Topo-I cleavage product accumulation; activity, % at 10 µM; hit rate 0.064% among 360,000; in the data active means activity above about 50%, passing the limit was not always enough
PrPC surface inh: inhibitors of human cell surface prion protein PrPC, primary screen, cell-based, TR-FRET. Major prion protein (Homo sapiens), P04156. TR-FRET read-out. inhibition, % at 13.8 µM. hit rate 0.43% among 370,000. AID 720596, 2013; in the data active means inhibition above about 24%; further: 0% = median of the test wells and 100% = reference compound wells
PrP 5UTR inh: inhibition of PrP 5' UTR reporter expression | cell-based PrP 5' UTR mRNA reporter, plate reader | inhibition, % (no concentration beside the values) | hit rate 0.35% among 340,000 | AID 488862, 2010; in the data active means inhibition above about 52%; further: 0 = median of the neutral control wells
GDH-TPI counter-1: GDH-TPI coupling enzyme inhibitors, primary screen, artefact control for M. tuberculosis FBA inhibitor project, biochemical, absorbance, full deck | hit rate 1.2% among 360,000 | GDH-TPI coupled enzyme counterscreen, NADH absorbance | inhibition, % at 4.8 µM; in the data active means inhibition above about 30%;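 further: 0% = DMSO wells and 100% = wells lacking the enzyme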
Mtb hypoxia rep: PubChem AID 1159583; M. tuberculosis hypoxia-regulated fluorescent reporter, fluorescence; fluorescence inhibition, % (concentration not given with the values); hit rate 0.1% among 300,000; in the data active means fluorescence inhibition mostly above about 23%, no sharp cut-off; inactive means mostly below about 17%
FBA Mtb inh: Mtb FBA enzyme inhibitors, primary screen, biochemical, fluorescence, strain H37Rv. inhibition, % at 1 µM. Fructose-bisphosphate aldolase (Mycobacterium tuberculosis (strain ATCC 25618 / H37Rv)), …. hit rate 2.3% among 360,000. purified M. tuberculosis FBA, fluorescence read-out;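 further: 0% = vehicle and 100% = reference inhibitor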
Target sequence (P9WQA3 whole entry, looked up): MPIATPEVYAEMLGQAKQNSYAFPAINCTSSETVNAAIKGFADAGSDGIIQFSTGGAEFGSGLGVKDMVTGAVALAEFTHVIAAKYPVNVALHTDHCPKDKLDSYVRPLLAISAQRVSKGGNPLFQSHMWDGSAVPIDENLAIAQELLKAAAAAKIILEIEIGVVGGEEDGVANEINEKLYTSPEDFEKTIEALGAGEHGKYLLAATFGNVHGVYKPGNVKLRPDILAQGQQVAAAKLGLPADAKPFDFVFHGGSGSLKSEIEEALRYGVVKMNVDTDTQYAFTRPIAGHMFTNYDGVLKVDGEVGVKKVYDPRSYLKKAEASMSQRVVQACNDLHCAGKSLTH
Mtb FBA confirm: M. tuberculosis aldolase blockers, biochemical, fluorescence, strain H37Rv, confirmation. shares compounds with FBA Mtb inh. purified M. tuberculosis FBA, fluorescence read-out. inhibition, % at 1 µM. hit rate 78% among 5,600;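 further: 0% = vehicle wells and 100% = reference inhibitor wells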
GDH-TPI counter-2: GDH-TPI coupling enzyme inhibitors, artefact control for M. tuberculosis FBA inhibitor project, biochemical, fluorescence, high throughput; shares compounds with FBA Mtb inh; GDH-TPI coupled enzyme counterscreen; inhibition, % at 1 µM; hit rate 81% among 5,600; AID 652141, 2013; in the data active means inhibition above about 10%
The depositor's hits bear a star; . = no result shown; + = active, no number. In the library only some 3.8% were active in any assay of this set; here they are far more common. Unless noted, no stated cut-off is given here; in the data, active means inhibition above about 27%; inactive means the rest.

SMILES	Y pestis TopoI	PrPC surface inh	PrP 5UTR inh	GDH-TPI counter-1	Mtb hypoxia rep	FBA Mtb inh	Mtb FBA confirm	GDH-TPI counter-2
CCCCNC(=O)c1cc2c(-c3ccc(Cl)cc3)nn(C)c2s1	-4.7	-0.8	2.2	2.4	.	16.1	.	.
CC(C)CNc1oc(-c2ccco2)nc1C#N	-2.6	-2.7	-23.2	7.3	0.5	72.0*	97.0*	80.1*
O=C(CCc1ccc(S(=O)(=O)N2CCOCC2)cc1)NN=Cc1ccc(F)cc1F	.	.	.	.	3.2	.	.	.
CC(=O)Nc1ccc2c(c1)nc1n2CCN(C2CCCCC2)C1	10.5	-3.0	-58.0	7.7	6.8	55.6*	197.2*	135.5*
C(=Cc1nc(-c2ccccc2)no1)c1ccccc1	.	.	.	.	2.0	.	.	.
COc1ccc(N(CC(=O)NN=C(C)CCc2ccccc2)S(=O)(=O)c2ccc(C)cc2)cc1	.	.	.	.	-5.0	.	.	.
Cc1cc(-c2ccccc2)[nH]c(=O)c1C#N	8.5	6.9	-2.3	27.4	10.9	68.9*	66.9*	51.7*
COC(=O)C1=C(c2ccc(-c3ccccc3)c(F)c2)CC2CCC1N2C(=O)N1CCC(O)CC1 (stereo unspecified)	.	.	.	.	10.1	.	.	.
COCc1cc(C)nc2sc(C(=O)OC)c(N)c12	5.6	-16.1	-10.8	-7.7	0.7	0.9	.	.
CC(C)N(C(=O)[C@H]1C[C@H](CC(=O)NCCN2CCOCC2)C(=O)N2CCc3c([nH]c4cc(-c5ccco5)ccc34)[C@]12C)C(C)C	24.3	-0.9	-3.7	4.3	1.7	35.8*	150.5*	123.9*
O=C1N=C(N2CCCCC2)S/C1=C\c1ccc(Cl)cc1	9.7	-4.0	-20.9	28.4	10.3	-0.8	.	.
O=C(C=Cc1ccoc1)c1ccccc1O	.	.	.	.	7.8	.	.	.
CC(=NNS(=O)(=O)c1ccc(C(C)(C)C)cc1)c1ccc2c(c1)OCO2	.	.	.	.	12.5	.	.	.
COCCN(C(=O)COC(=O)c1ccccc1Nc1ccccc1)c1c(N)n(Cc2ccccc2)c(=O)[nH]c1=O	20.8	-5.4	-20.3	1.4	7.5	-1.2	.	.
COc1ccc(CNC(=O)c2c(N)n(CCCN3CCOCC3)c3nc4ccccc4nc23)cc1	24.1	-1.3	-11.3	13.3	3.8	55.1*	132.2*	107.2*
CCCc1nc2oc3c(NCC(C)O)ncnc3c2c2c1CCCC2 (stereo unspecified)	29.0	-3.9	.	1.5	1.1	36.1*	68.0*	45.0*
CCCCNc1c(-c2cccc(-c3cc(C(C)=O)cs3)c2)nc2ccc(C)cn12	23.7	2.0	-5.5	25.6	-0.5	-0.4	.	.
Cc1ccccc1N(C(=O)c1snc(C(N)=O)c1N)C(C(=O)NCC1CCCO1)c1ccc(F)cc1 (stereo unspecified)	17.4	-8.1	-43.6	0.0	10.8	54.8*	3.5	0.0
Cc1ccccc1N(CC(=O)NCC1CCCO1)C(=O)C1(C)CC(=O)N=C2C=CC=CN21 (stereo unspecified)	-2.7	0.1	-23.6	-1.3	4.3	85.9*	106.1*	79.4*
CCCCC1OC23CCCCC2C(C#N)(C#N)C1(C#N)C(=N)O3 (stereo unspecified)	1.6	-2.9	-2.7	-14.8	-3.6	45.1*	64.2*	50.8*
O=c1[nH]c2ccccc2c(=O)c2ccccc12	5.9	-1.6	.	12.4	.	1.0	.	.
Cc1c(C)c2ccc(OCC(=O)N3CCC(C(=O)O)CC3)cc2oc1=O	7.2	-6.9	-1.9	7.8	.	102.6*	-5.5	-4.6
Cn1c2ccccc2c(=O)c2ccc(NCc3ccc4c(c3)OCO4)cc21	1.8	15.9	-37.8	14.6	.	87.6*	174.9*	110.0*
CC1(C(=O)N(CC(=O)NC2CCCC2)C2CCCC2)CC(=O)N=C2C=CC=CN21 (stereo unspecified)	-0.8	-4.2	-23.9	25.0	4.4	110.3*	-1.0	-5.3
C=CCNC(=S)NN=C1CCS(=O)(=O)c2ccccc21	.	.	.	.	-1.8	.	.	.
SMILES	Y pestis TopoI	PrPC surface inh	PrP 5UTR inh	GDH-TPI counter-1	Mtb hypoxia rep	FBA Mtb inh	Mtb FBA confirm	GDH-TPI counter-2
Oc1ccc(Cl)cc1C=Nc1ccc2c3c(cccc13)CC2	-1.1	7.3	-57.5	17.3	4.1	51.5*	34.7*	18.8*
Cc1nc(Nc2ccncc2)c2oc3ccccc3c2n1	-1.9	-5.3	-6.4	32.8*	0.4	35.5*	160.8*	135.6*
C=CCNC(=O)/C(C#N)=C/c1c(N2CCCCCC2)nc2ccccn2c1=O	15.2	-18.5	8.0	9.3	5.8	37.1*	5.1	-2.1
CCOC(=O)c1cc(C(=O)c2cc(F)ccc2O)coc1=N	7.5	-3.6	-11.6	17.4	.	5.2	.	.
O=C1CC(O)(C(F)F)Oc2ccc3ccccc3c21 (stereo unspecified)	-0.5	-8.6	-29.5	6.1	.	43.8*	31.2*	22.0*
CC(C)Cn1nc(C(=O)Nc2cccc(S(=O)(=O)N3CCCC3)c2)c2ccccc2c1=O	15.6	4.1	9.4	3.0	3.1	1.5	.	.
C=CCOc1ccc(C=NO)cc1Cl	.	.	.	.	5.8	.	.	.
O=c1c2ccccc2nc2c3ccccc3c(NCc3ccccn3)nn12	17.7	1.1	-23.3	2.1	1.5	78.6*	+	179.6*
COc1ccc(C2CC(=O)C=C(c3ccc(Cl)c(Cl)c3)C2)cc1 (stereo unspecified)	.	.	.	.	2.1	.	.	.
CC(SCc1ccccc1)C(=O)NN=Cc1ccc(OCC(=O)NCc2ccco2)cc1 (stereo unspecified)	.	.	.	.	5.8	.	.	.
Cc1ccc(SCCNC(=O)c2ccccc2)cc1	7.4	2.7	-25.8	3.1	3.2	2.4	.	.
CC(Nc1oc(-c2ccco2)nc1C#N)c1ccccc1 (stereo unspecified)	-2.6	-0.7	-13.4	13.0	5.2	49.4*	0.2	-3.3
CNC(=O)c1cc2c(-c3ccccc3)nn(C)c2s1	4.9	-0.6	-6.0	6.7	4.5	72.8*	102.3*	79.7*
COc1ccccc1NC(=O)COC(=O)CCc1ccc(S(=O)(=O)N2CCOCC2)cc1	9.3	-2.2	-13.1	13.7	-3.3	31.0*	161.9*	133.6*
COc1ccc(C(=O)CCN2CCN(c3ccc(OC)cc3)CC2)cc1	-4.8	-3.1	4.8	-2.1	-8.8	5.2	.	.
N#Cc1cc2cc3c(cc2nc1SCC(=O)N1CCCC1)OCCO3	7.1	.	-56.2	6.0	-0.7	3.2	.	.
CCCCc1ccc(S(=O)(=O)NN=C(C)c2ccncc2)cc1	.	.	.	.	-1.8	.	.	.
O=C(NN=Cc1ccco1)C1CC1	.	.	.	.	13.3	.	.	.
Cn1cc(/C=C(\NC(=O)c2ccccc2Cl)C(=O)NCCN2CCOCC2)c2ccccc21	-8.7	-8.0	3.3	25.4	-7.8	-4.1	.	.
